Bioassay records (PubChem)
tim23-1 inh = inhibits growth of tim23-1 mutant yeast | inhibition, % at 20 µM | S. cerevisiae tim23-1 growth, BacTiter-Glo luminescence, 24 h | hit rate 1.3% among 330,000 | AID 463212;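 active means growth inhibition of the mutant yeast at or above 50%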;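 further: temperature-sensitive mutant grown at 25 °C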
NLRP3 yeast inh = blocks the NALP3 inflammasome reconstituted in yeast; Yeast reconstituted NLRP3/ASC/caspase-1, beta-gal luminescence, 24 h; inhibition, % at 10 µM; hit rate 0.39% among 330,000; AID 2825;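 active means inhibition of 50% or more; inactive means inhibition below 50%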
TIM10 inh = TIM10 yeast growth inhibition; S. cerevisiae TIM10 strain growth, BacTiter-Glo luminescence, 24 h; inhibition, % at 10 µM; hit rate 1.4% among 330,000;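 active means inhibition of 40% or more at the single tested concentration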;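 further: wild-type TIM10 isogenic control strain grown at permissive 25 °C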
tim10-1 inh = inhibits growth of tim10-1 mutant yeast. S. cerevisiae tim10-1 ts strain growth, BacTiter-Glo, 24 h. inhibition, % at 20 µM. AID 463190. hit rate 2.2% among 330,000;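 active means inhibition of at least 40%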;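 further: mutant grown at 25 °C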
CR mimetic SO = yeast age-related superoxide inhibition as caloric restriction mimetic. superoxide response (% of plate mean), % at 10 µM. AID 2690. hit rate 0.18% among 330,000. S. cerevisiae aged cells, superoxide DHE fluorescence; stronger effect = lower value;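 active means superoxide response under a set limit, about three screen SD below normal, cut at about 65% in these data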;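 further: yeast aged for seven days with compound at 30 °C before DHE staining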
tim10-1 confirm = confirmation of tim10-1 mutant yeast growth inhibitors; shares compounds with tim10-1 inh; S. cerevisiae tim10-1 ts strain growth, BacTiter-Glo, 24 h; inhibition, % at 20 µM; hit rate 56% among 7,400;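 active means inhibition of yeast growth at or above a set limit in either of two repeat tests at 20 µM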;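 further: tim10-1 mutant grown at permissive 25 °C to find synthetic lethal compounds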
Of the large screens only hits and unclear results are named; the others gave an inactive call (follow-up assays come after a bar, where shown). A selection: hits, their analogues and other compounds. The true share with any hit is near 3.8%.

OCc1ccccc1N=c1ssnc1Cl	none
CCCCc1ccc(S(=O)(=O)N2CCC3(CC2)OCCO3)cc1	none
Nc1cccnc1Sc1ccc(Cl)cc1	none
CCOC(=O)[C@H]1[C@H]2COc3cc(OC)ccc3[C@@H]2N2C(=O)CN(CC3CCCO3)C(=O)[C@@]12C (some centres not stated)	none
Cc1cccc(-c2oc3ccccc3c2C#CCCO)c1	tim10-1 inh 45 | tim10-1 confirm inactive
c1ccc2c(c1)Oc1cccc3cccc-2c13	none
CCOc1ccccc1N1CCN(CC(=O)Nc2ccccc2C(=O)NC2CC2)CC1	none
CCC1CCCCN1c1nc(-c2ccncc2)nc2ccccc12 (configuration not stated)	tim10-1 inh 50 | tim10-1 confirm 38
Cc1cc(N)ccc1NC(=O)CN1CCOCC1	none
CCCOc1cccc(-c2cc(C(=O)NN)c3ccccc3n2)c1	none
OCC1(Cc2ccccc2)CCN(Cc2cnc(-c3cccc4ccccc34)nc2)CC1	none
Nc1nc(-c2ccc([N+](=O)[O-])cc2)cs1	none
CC(=O)c1c(C)[nH]c(C(=O)Nc2nc(-c3ccccc3)c(C)s2)c1C	tim10-1 inh 43.3 | tim10-1 confirm inactive
CCOc1cc(/C=C2\SC(=S)N(Nc3ccccc3)C2=O)ccc1O	none
CC(C)Sc1n[nH]c(=O)n1-c1cccc(C(F)(F)F)c1	none
CN(C)C(CNC(=O)C1CCN(S(=O)(=O)c2cccc(Cl)c2Cl)CC1)c1ccccc1 (configuration not stated)	none
O=C1c2ccccc2C(=O)c2c1ccc1c(=O)n(-c3ccccc3)[nH]c21	none
CCC(=O)N1CCN(c2nc(CC)nc3sc4c(c23)CCCC4)CC1	none
COc1ccccc1C1CCN(C(=O)c2ccccc2)CC1	none
Cc1ccc(C(=O)C(C)OC(=O)Cn2[nH]c(=O)c3ccccc3c2=O)cc1C (configuration not stated)	none
COC(=O)C/C=C/[C@@H](C)[C@@H](/C=N/OCC[C@@H]1C=C[C@H](OC(C)=O)[C@@H](COC(C)=O)O1)NS(=O)(=O)c1ccc(C)cc1	none
O=C(CCN1CCN(c2ccccc2)CC1)c1ccc(Br)cc1	tim10-1 inh 45 | tim10-1 confirm inactive
O=C(OCc1nc2ccccc2s1)c1ccc(Br)o1	none
O=C(Nc1ccc(C(=O)N2CCN(c3ccccn3)CC2)cc1)c1ccc(Br)o1	tim10-1 inh 46 (no result: CR mimetic SO) | tim10-1 confirm inactive
O=C(C[C@@H]1C/C=C/CCCC(=O)O[C@H](c2ccccc2)CNC1=O)NCCO	none
O=C(Nc1ccccc1)c1ccc(-c2ccccc2C(F)(F)F)o1	tim10-1 inh 44 | tim10-1 confirm inactive
N/C(=N\S(=O)(=O)c1cc(C(F)(F)F)cc(C(F)(F)F)c1)c1ccc(Cl)cc1	tim10-1 inh 46 | tim10-1 confirm 43
Nc1c(C(=O)c2ccc(F)cc2)oc2ccccc12	tim10-1 inh 45 | tim10-1 confirm inactive
CC(C)(C)NC(=O)c1ccc(Sc2ccccc2)c([N+](=O)[O-])c1	tim10-1 inh 42 | tim10-1 confirm inactive
O=C(O)c1ccc2c(c1)C(=O)N(c1cccc(C(=O)/C=C/c3ccccc3)c1)C2=O	none
CCCCNC(=S)Nc1ccccc1Cc1ccccc1	tim10-1 inh 41 | tim10-1 confirm inactive
CCCc1ccc(-c2c(C)sc(N)c2C#N)cc1	tim10-1 inh 68.4 | tim10-1 confirm 48.9
O=C(N1CCCCCC1)n1c(Cc2ccccc2)nc2ccccc21	tim10-1 inh 41 | tim10-1 confirm 42
CCNC(=S)NNC(=O)c1cc(-c2cccnc2)nc2ccccc12	tim10-1 inh 55 | tim10-1 confirm 41
CCn1c2ccccc2c2nc3ccccc3nc21	tim10-1 inh 43 | tim10-1 confirm 35
COc1ccc(S(=O)(=O)n2nc(OC(=O)c3cccs3)cc2NC(=O)c2cccs2)cc1	tim10-1 inh 45 | tim10-1 confirm 30
N#C/C(=C\c1cccnc1)c1nc2c(s1)CCCC2	tim10-1 inh 43 | tim10-1 confirm 32
CN1CCN(C(=S)NC(=O)/C=C/c2cccc3ccccc23)CC1	tim10-1 inh 51.1 | tim10-1 confirm inactive
O=C(NCc1ccc(Cl)cc1)c1cccc(NC2=NC3CS(=O)(=O)CC3S2)c1 (configuration not stated)	none
Cc1ccc([C@H]2C(C(=O)O)=CC[C@@H](c3cccs3)N2S(=O)(=O)c2ccc(C)cc2)cc1	none
